NPC1 promoter act: NPC1 promoter activation; Huh7 NPC1 promoter luciferase reporter, 24 h; Potency, µM (highest dose often 9.22 µM), actives largely listed as activators; 320,000 compounds, 2.4% hits; AID 485313; further: nearly all actives have a fitted effect of over 60% in size
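Stably transfected Huh7 (NPC1 promoter→luciferase), 1500 cells/well in Opti-MEM + 10% FBS, 2 h settle, then compound 24 h at 37 °C. Luminescence after 10 min with Amplite reagent.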
Rab9 promoter act: Rab9 promoter activation | Huh7 Rab9 promoter-luciferase reporter, luminescence, 24 h | Potency, µM (series often up to 9.22 µM), actives largely listed as activators | 320,000 compounds, 2.8% hits; further: nearly all actives have a fitted effect of over 60% in size
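Luciferase signal after 10 min detection reagent at ambient indicates Rab9 promoter upregulation; stably transfected Huh7 cells were treated 24 h with compound in DMSO at 37 °C, 5% CO2.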
FLuc counter: inhibits or activates purified firefly luciferase, miR-21 counter-screen | P08659 | purified FLuc, Km substrates, luminescence inhibition | Potency, µM (series often up to 57.5 µM), most hits filed as inhibitors | 360,000 compounds, 6.9% hits | AID 588342; further: nearly all actives have a fitted effect of over 55% in size
Target sequence (P08659 whole entry, looked up): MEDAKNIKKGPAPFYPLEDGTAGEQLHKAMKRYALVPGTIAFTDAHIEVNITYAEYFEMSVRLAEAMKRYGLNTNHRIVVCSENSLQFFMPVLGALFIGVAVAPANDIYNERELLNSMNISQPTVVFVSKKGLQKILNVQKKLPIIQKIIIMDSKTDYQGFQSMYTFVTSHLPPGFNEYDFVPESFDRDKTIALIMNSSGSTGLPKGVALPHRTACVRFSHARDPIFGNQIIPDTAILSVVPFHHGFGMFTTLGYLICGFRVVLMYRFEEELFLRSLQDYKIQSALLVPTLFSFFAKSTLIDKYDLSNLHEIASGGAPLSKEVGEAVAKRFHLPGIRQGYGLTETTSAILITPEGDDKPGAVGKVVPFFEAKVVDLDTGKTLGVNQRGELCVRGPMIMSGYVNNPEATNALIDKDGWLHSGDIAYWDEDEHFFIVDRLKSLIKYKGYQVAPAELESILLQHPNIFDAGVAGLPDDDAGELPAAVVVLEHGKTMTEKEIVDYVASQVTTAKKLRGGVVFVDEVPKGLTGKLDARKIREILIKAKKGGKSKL
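Purified P. pyralis luciferase, 10 nM final, with Km-level 10 uM D-luciferin and 10 uM ATP in 50 mM Tris acetate pH 7.5, 10 mM Mg acetate, 0.01% Tween-20, 0.05% BSA; 6-point qHTS titration about 60 µM downward; luminescence read.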
SMN2 splice up: enhancers of SMN2 splice variant expression. HEK293 SMN2-luciferase splicing reporter, luminescence, 30-36 h. Potency, µM (series often up to 46.1 µM), most hits filed as activators. 210,000 compounds, 2.8% hits. AID 1458; further: nearly all actives have a fitted effect of over 55% in size
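HEK293 cells carry an SMN2 […]–luciferase reporter in which exon 7 inclusion puts luciferase in frame. Cells were plated 10-12 h before compound addition, then incubated 30-36 h at 37C. ONE-Glo luminescence was read; sodium butyrate at 4.5 mM final served as control.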
ELG1 genotoxic: induces genotoxicity in HEK293T cells with luciferase-tagged ELG1 | HEK293T ELG1-luciferase reporter, luminescence, 16 h | 330,000 compounds, 1.3% hits | Potency, µM (doses to about 46 µM), most hits filed as activators; further: nearly all actives have a fitted effect of over 60% in size
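HEK293T cells expressing luciferase-tagged ELG1 were exposed to compound or DMSO vehicle for 16 hr at 37 °C and 5% CO2. Luciferase activity was then measured with ONE-Glo after 30 min at room temperature.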
Hits are given with their value; . = inactive; ? = inconclusive; / = no result shown; [ ] = remark or other dose. Hits are enriched below; roughly 7.4% of the tested compounds scored in any of these assays. The call rests on the fitted dose curve; in most records, active means well fitted curve in the direction sought with a large enough effect; inconclusive means small, poorly fitted or top-dose-only effect, or another doubt; inactive means no such curve, though single readings can be large; an effect the other way counts as inactive or inconclusive.

SMILES	NPC1 promoter act	Rab9 promoter act	FLuc counter	SMN2 splice up	ELG1 genotoxic
CN(C)/C=N/c1sc2c(c1C#N)CCCCC2	?	?	21.3µM	?	?
O=C(NCC(c1cccnc1)N1CCN(c2ccccc2F)CC1)C(=O)Nc1ccc(F)cc1F (stereo unspecified)	/	/	.	/	/
O=C(COC(=O)c1ccco1)NCc1ccccc1Cl	.	.	27µM	.	.
CN1CCN(NC(=O)c2cc(-c3cccc(Cl)c3)nc3ccccc23)CC1	.	.	.	.	.
O/N=C/c1ccn(-c2ccc(Br)cc2)c1	.	.	23.9µM	.	.
Cc1ccnc(NC(=O)c2ccc(N3C(=O)CCC3=O)cc2)c1	?	?	19µM	.	.
COC(=O)c1ccc(/C=C(\C#N)c2ccccn2)cc1	1.1µM	0.89µM	2.4µM	?	2.6µM
CCCCCCN(C(=O)CCCCCN1C(=O)NC(c2ccc(-c3ccccc3)cc2)C(C(=O)OCc2ccccc2)=C1C)C(C(=O)NCCCC)c1ccc(OCC(=O)O)c(C(=O)O)c1 (stereo unspecified)	/	/	/	.	/
CCCc1cc(=O)[nH]c(N/N=C/C=C\c2ccccc2)n1	.	.	.	.	.
Cc1c(C(=O)N2CCCC2)oc2ccc(Br)cc12	.	.	?	/	.
CCc1ccc(-n2nc3ccc(NC(=O)COc4ccc(OC)cc4)cc3n2)cc1	/	/	.	?	/
COc1ccc(N(Cc2ccccc2)C(=O)c2nc(S(C)(=O)=O)ncc2Cl)cc1	/	/	.	.	/
Cc1ccc(-n2ncc3c(NCCO)ncnc32)cc1Cl	/	/	6µM	/	/
Cc1ccc2nc(COc3cccc(NC(=O)COc4ccc(F)cc4)c3)cc(=O)n2c1	/	/	.	/	/
CCOc1ccc2nc(SCC(=O)Nc3ccc4[nH]c(=O)[nH]c4c3)[nH]c2c1	.	.	13.5µM	/	.
O=C(N/N=C/c1ccc2cccc(OCc3ccccc3)c2n1)c1ccc(Cl)cc1	.	.	6.75µM	.	.
COC(=O)Cc1c(OC)ccn(CCc2c[nH]c3ccccc23)c1=O	?	3.16µM	16.9µM	11.2µM	?
O=C1CCSC2(C(=O)N(Cc3ccc(F)cc3)c3ccccc32)N1c1ccc(F)c(F)c1 (stereo unspecified)	/	/	.	/	/
Cc1cc(C(=O)N/N=C/c2ccc([N+](=O)[O-])o2)c(C)o1	.	.	.	/	.
COc1cccc(/C=N/NC(=O)CNC(=O)COc2cccc(C)c2)c1O	.	.	.	/	.
CCOc1ccc2nc(N3CCCC(C(=O)NCCc4ccc(C)cc4)C3)sc2c1 (stereo unspecified)	/	/	.	.	/
COc1ccc(C)cc1NC(=O)c1ccc2c(=O)n3c(nc2c1)CCCCC3	.	.	.	.	.
Cc1ccc(S(=O)(=O)c2cn(C)c3cc(N4CCOCC4)c(F)cc3c2=O)c(C)c1	/	/	.	/	/
CCc1ccc(-n2nc(C)c3c(C(=O)Nc4cc(C)c(Cl)cc4OC)cc(C)nc32)cc1	/	/	.	/	/
Nc1c(NCc2ccccc2F)c(=O)[nH]c(=O)n1Cc1ccccc1	.	.	21.3µM	.	.
SMILES	NPC1 promoter act	Rab9 promoter act	FLuc counter	SMN2 splice up	ELG1 genotoxic
CCOC(=O)c1cnc(-c2ccccc2)nc1N	2.82µM	2µM	9.53µM	7.08µM	3.26µM
NS(=O)(=O)c1ccc2nc(NC(=O)c3ccc4ncsc4c3)sc2c1	.	.	2.4µM	/	.
O=C(COc1cc(Cl)c(Cl)cc1Cl)Nc1ccncc1	.	.	.	.	.
Cc1ccc(NC(=O)N2C(=O)C3(OCCO3)c3ccccc32)cc1	3.16µM	2µM	?	?	?
CCCCNC(=S)Nc1ccc(F)cc1	.	.	.	/	.
COCC(=O)N1CCC2(CC1)CCN(c1ncccn1)CC2	/	/	/	.	/
COc1cc(/C=N/N=C(N)N)ccc1OCc1ccc(Cl)cc1	?	?	3µM	.	9.2µM
Cc1ccc(OCC(=O)Nc2cccc(O)c2)cc1C	?	?	5.4µM	.	?
CCOC(=O)[C@@H](O)Cc1cnc2ccccc2n1	/	/	/	.[9.22 µM]	/
Cc1ccc(-c2cc(C(=O)Nc3ccc(S(=O)(=O)Nc4ncccn4)cc3)c3ccccc3n2)cc1	.	.	6.7µM	.	.
CC1Cc2ccccc2N1S(=O)(=O)c1cccc(C(=O)N2CCN(c3ncccn3)CC2)c1 (stereo unspecified)	.	.	.	0.56µM	.
COC(=O)N/N=C(\C)c1ccc(-n2ccnc2)cc1	.	.	.	.	.
Cc1ccc(/C=N/Nc2cc(C)nc(N3CCOCC3)n2)cc1	.	.	2.7µM	/	.
COC(=O)C(Cc1c[nH]c2ccccc12)NC(=O)c1ccccc1Br (stereo unspecified)	.	.	4.26µM	/	.
O=C(Nc1ccc(NC(=O)c2ccc3c(c2)OCCO3)cc1)c1ccccc1	.	.	.	/	?
NC(=O)C1CC(=O)N(c2ccc(OCc3c(F)cccc3Cl)cc2)C1 (stereo unspecified)	.	.	.	/	.
Cc1ccc(-c2n[nH]c(=S)n2/N=C/c2c(C)[nH]n(-c3ccccc3)c2=O)cc1	.	.	12µM	.	.
CCCC1=NN(c2ccc([N+](=O)[O-])cc2)C(=O)/C1=C/N(C)C	.	.	10.7µM	.	.
Cc1ccc2oc(=O)c(S(=O)(=O)c3ccc(C(C)(C)C)cc3)cc2c1	/	/	.	.	/
O=c1c2ccccc2oc2ccc(NCCCN3CCOCC3)cc12	2.8µM	2.8µM	8.5µM	/	?
COc1cc(OC)cc(C(=O)NNC(=S)Nc2ccccc2OC)c1	.	.	21µM	.	.
CC(=O)Nc1ccc(NC(=O)c2ncoc2-c2ccco2)cc1	/	/	19µM	/	/
CC(C)(c1cc(Br)c(OCC(Br)CBr)c(Br)c1)c1cc(Br)c(OCC(Br)CBr)c(Br)c1 (stereo unspecified)	/	/	/	.	/
CCN1CCc2c(sc(NC(=O)c3ccc4ccccc4c3)c2C(N)=O)C1	.	.	2.4µM	/	.
N/C(=N\OC(=O)c1ccc2c(c1)OCO2)c1cccc(Br)c1	?	4.5µM	0.13µM	/	?
SMILES	NPC1 promoter act	Rab9 promoter act	FLuc counter	SMN2 splice up	ELG1 genotoxic
Cc1cc(Cl)ccc1OCC(=O)Nc1ccncc1	.	.	15.1µM	/	?
CCCN1C(=O)c2cccc3c(N4CCCCC4)ccc(c23)C1=O	.	?	11µM	.[1.84 µM]	?
CC(C)COc1ccc(C(=O)NCC2OCCc3ccccc32)cc1 (stereo unspecified)	/	/	?	.	/
O=C(O)/C=C/c1ccc(S(=O)(=O)Nc2ccccc2C(=O)Nc2ccc(F)cc2)cc1	.	.	12µM	/	.
COc1ccc(C2=NNC(c3cccs3)=Nc3ccc(OC)cc32)cc1	.	.	15.1µM	.	.
COc1ccccc1-c1cnn2c(NCCc3ccccc3)cc(C)nc12	.	.	10.7µM	/	.
COCCN1Cc2cccc(C(=O)Nc3ccc(C(=O)OC)cc3)c2C1=O	/	/	.	.	/
Cc1ccc(C(=O)Nc2ncc(Cc3ccccc3)s2)o1	1.41µM	3.16µM	0.953µM	/	?
Cc1c([N+](=O)[O-])c(C(=O)Sc2ccc(Br)cc2)nn1C	.	.	17µM	/	.
O=c1oc(Nc2ccccc2F)nc2ccccc12	?	?	9.5µM	/	?
Clc1ccc(N/N=C/c2cccnc2)cc1	.	.	17µM	?	.
Cc1cccc(-n2ncc3c(N4CCC(C)CC4)ncnc32)c1	1.1µM	0.89µM	1.9µM	2.5µM	?
CCOc1cc(C#N)c(-n2nnc3c(sc4nc(C)cc(C)c43)c2=O)cc1OCC	/	/	.	.	/
Cc1cc(C)c2oc(-c3ccc(C)c(NC(=S)NC(=O)c4cccs4)c3)nc2c1	.	.	?	.	.
